Experimental data from PubChem BioAssay.
Active and inactive are the calls of the source.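 The calls were made as follows, unless noted: active = visual image review flags a hit and inhibition of aggregation exceeds 20%; inconclusive = visual hit but inhibition at or below 20%; inactive = no hit on visual image review.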

Experiment: inhibitors of TNFa-induced NFkB p65 translocation, primary screen, imaging, HUVEC, MLSMR starter and 10KST1 sets (AID 438;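 active = inhibition above 20% together with a positive visual image hit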;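 also: compound added about 3h40 before a 20 min TNFalpha stimulation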;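 as to inhibition: signal is the nuclear over cytoplasmic p65 intensity ratio per well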)
Details: HUVEC TNFa-induced p65 nuclear translocation; cell count: measured here: nuclei count (cytotoxicity indicator), at 2.08 µM; inhibition: at 2 µM, stronger effect = higher value, 0% TNFa-plus-vehicle, 100% no-TNFa wells

Row | SMILES | inhibition | cell count
1 | CC(C)OC(=O)c1cc(NC(=O)C2C3CCC(O3)C2C(=O)O)cc(C(=O)OC(C)C)c1 (stereo not given) | 4.2% (inactive) | 418
2 | O=C(CSc1nnc(-c2ccc(Br)cc2)n1C1CCCCC1)N1CCCC1 | -17.8% (inactive) | 306
3 | O=C(c1nn2cccnc2c1Cl)N1CCN(c2ccccc2)CC1 | 3.6% (inactive) | 344
4 | CCCN1Cc2cccc(C(=O)NC3CCCC3)c2C1=O | 0.7% (inactive) | 653
5 | CS(=O)(=O)N(CC(=O)Nc1ccc2c(c1)OCO2)Cc1ccc(Cl)cc1 | 8.9% (inactive) | 303
6 | COC(=O)C1C2C=CC3(CN(CC4CCCO4)C(=O)C13)O2 (stereo not given) | 4% (inactive) | 504
7 | Cc1ccc(F)cc1NC(=O)C1CCCN(c2ncccn2)C1 (stereo not given) | -7.8% (inactive) | 692
8 | CC(OC(=O)c1ccco1)C(=O)NCc1cccs1 (stereo not given) | -4.4% (inactive) | 609
9 | CCc1nnc(NC(=O)CSc2nnc(-c3ccccc3OC)n2-c2ccccc2)s1 | -6.9% (inactive) | 276
10 | FC(F)(F)c1ccc(Sc2nnc(-c3cccs3)n2CC2CCCO2)nc1 (stereo not given) | -21.4% (inactive) | 357
11 | O=C(O)c1ccc(NC(=O)c2cccs2)cc1 | 1.2% (inactive) | 464
12 | Cc1ccc(Nc2nc(N)nc(CN3CCN(Cc4ccc5c(c4)OCO5)CC3)n2)cc1 | 4.6% (inactive) | 385
13 | CCOC(=O)Cc1csc(NC(=O)c2cccc(OC)c2)n1 | 5.8% (inactive) | 395
14 | C=CCNc1nc2c(c(=O)n(C)c(=O)n2C)n1CCCCCC | 4.7% (inactive) | 438
15 | O=C(Nc1cccnc1)c1cc2c(ccc3ccccc32)o1 | 8.1% (inactive) | 489
16 | COc1cccc(Nc2nnc(SCC(=O)N3CC(C)OC(C)C3)s2)c1 (stereo not given) | 4.8% (inactive) | 448
17 | NC(=O)c1ccsc1NC(=O)COC(=O)Cc1ccsc1 | -18.9% (inactive) | 246
18 | CCCc1ccccc1OCCNC(C)=O | 9.6% (inactive) | 585
19 | O=C(O)C1CCCCC1C(=O)Nc1ccccn1 (stereo not given) | -7.1% (inactive) | 475
20 | O=C(c1cccc2c1C(=O)N(Cc1cccnc1)C2)N1CCN(c2ccccc2)CC1 | 9.3% (inactive) | 941

Row | SMILES | inhibition | cell count
21 | CCCCCCn1c(CN2CCCC(C)C2)nc2c1c(=O)n(C)c(=O)n2C (stereo not given) | -3.8% (inactive) | 302
22 | Cc1nnc(SCCCn2c(N3CCCCC3)nc3c2c(=O)[nH]c(=O)n3C)s1 | -2.4% (inactive) | 382
23 | Cc1cc(NC(=O)Cc2c(F)cccc2Cl)no1 | -1.1% (inactive) | 586
24 | Cc1cc(C(=O)COC(=O)c2n[nH]c3ccccc23)c(C)n1C | 2.6% (inactive) | 377
25 | COc1ccc(NC(=O)CSc2ccccn2)cc1OC | -42.2% (inactive) | 554
26 | O=C(NC1CCCCCC1)c1cc(S(=O)(=O)N2CCC3(CC2)OCCO3)ccc1F | -21.4% (inactive) | 503
27 | O=C(CN(CC1CCCO1)S(=O)(=O)c1ccc(S(=O)(=O)NC2CC2)cc1)Nc1ccccc1 (stereo not given) | -15.8% (inactive) | 502
28 | CCN(CC(=O)Nc1ccc2c(c1)CCC2)Cc1nc2ccccc2c(=O)[nH]1 | 1.3% (inactive) | 382
29 | O=C(Nc1ccc(-c2nc3ncccc3o2)cc1)c1ccc(Br)o1 | 25.6% (inactive) | 340
30 | COC(=O)Cc1cc(=O)n(-c2ccccc2)[nH]1 | 3.1% (inactive) | 435
31 | CN(C)c1ccc(C2C3=C(CCCC3=O)OC3=C2C(=O)CCC3)cc1 | -6.3% (inactive) | 571
32 | CCOC(=O)N1CCN(C(=O)CN(Cc2ccccc2)S(=O)(=O)c2ccc(OC)c(C)c2)CC1 | -2.3% (inactive) | 320
33 | CC1Cc2ccccc2N1CC(=O)NC(=O)NCc1ccco1 (stereo not given) | -2.6% (inactive) | 441
34 | CN(c1ccccc1C(=O)NCC1CCCO1)S(C)(=O)=O (stereo not given) | 3.8% (inactive) | 314
35 | O=C(CSc1ccc(-c2ccccc2)nn1)N1CCOCC1 | -5.6% (inactive) | 664
36 | O=C(CCC(=O)OCC(=O)c1ccccc1)NC1CCCCC1 | 1.2% (inactive) | 449
37 | N#Cc1c(-c2ccc3c(c2)OCO3)csc1N | -4.7% (inactive) | 584
38 | CCCN1CCN(C(=O)Cn2cccc2C(=O)c2ccccc2)CC1 | 5.4% (inactive) | 568
39 | CCCCOC(=O)Nc1nccs1 | -2.6% (inactive) | 690
40 | c1ccc2c(SCc3cn4cccnc4n3)ncnc2c1 | -14.3% (inactive) | 553

Experiment: reduction of polyQ htt aggregates in cells – imaging, exon1htt(103Q)mCFP cells, high-content imaging, primary screen (AID 483);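 also: compound exposure lasted 3 days before fixation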;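 as to nuclei count: percent of the per-plate median nuclei count of sample wells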
Details: exon1htt(103Q)mCFP cell line, aggregate imaging, at 2 µM; inhibition of aggregation: stronger effect = higher value; nuclei count: measured here: cell count, toxicity

Row | SMILES | nuclei count | inhibition of aggregation
41 | CC(C)OC(=O)c1cc(NC(=O)C2C3CCC(O3)C2C(=O)O)cc(C(=O)OC(C)C)c1 (stereo not given) | 108% | 7.3% (inactive)
42 | O=C(CSc1nnc(-c2ccc(Br)cc2)n1C1CCCCC1)N1CCCC1 | 101% | 5.3% (inactive)
43 | O=C(c1nn2cccnc2c1Cl)N1CCN(c2ccccc2)CC1 | 80.1% | -7.7% (inactive)
44 | CCCN1Cc2cccc(C(=O)NC3CCCC3)c2C1=O | 95.2% | 14% (inactive)
45 | CS(=O)(=O)N(CC(=O)Nc1ccc2c(c1)OCO2)Cc1ccc(Cl)cc1 | 92% | -3.1% (inactive)
46 | COC(=O)C1C2C=CC3(CN(CC4CCCO4)C(=O)C13)O2 (stereo not given) | 111% | -7.3% (inactive)
47 | Cc1ccc(F)cc1NC(=O)C1CCCN(c2ncccn2)C1 (stereo not given) | 117% | -34.5% (inactive)
48 | CC(OC(=O)c1ccco1)C(=O)NCc1cccs1 (stereo not given) | 83% | 7.4% (inactive)
49 | CCc1nnc(NC(=O)CSc2nnc(-c3ccccc3OC)n2-c2ccccc2)s1 | 146% | 14.1% (inactive)
50 | FC(F)(F)c1ccc(Sc2nnc(-c3cccs3)n2CC2CCCO2)nc1 (stereo not given) | 83.2% | -3% (inactive)
51 | O=C(O)c1ccc(NC(=O)c2cccs2)cc1 | 89.3% | 6.1% (inactive)
52 | Cc1ccc(Nc2nc(N)nc(CN3CCN(Cc4ccc5c(c4)OCO5)CC3)n2)cc1 | 91.6% | 54.3% (active)
53 | CCOC(=O)Cc1csc(NC(=O)c2cccc(OC)c2)n1 | 97% | -28.7% (inactive)
54 | C=CCNc1nc2c(c(=O)n(C)c(=O)n2C)n1CCCCCC | 94.9% | -8% (inactive)
55 | O=C(Nc1cccnc1)c1cc2c(ccc3ccccc32)o1 | 104% | -7.4% (inactive)
56 | COc1cccc(Nc2nnc(SCC(=O)N3CC(C)OC(C)C3)s2)c1 (stereo not given) | 73.5% | 14.5% (inactive)
57 | NC(=O)c1ccsc1NC(=O)COC(=O)Cc1ccsc1 | 81% | 17.1% (inactive)
58 | CCCc1ccccc1OCCNC(C)=O | 116% | 18.6% (inactive)
59 | O=C(O)C1CCCCC1C(=O)Nc1ccccn1 (stereo not given) | 109% | -2.7% (inactive)
60 | O=C(c1cccc2c1C(=O)N(Cc1cccnc1)C2)N1CCN(c2ccccc2)CC1 | 103% | -5.7% (inactive)

Row | SMILES | nuclei count | inhibition of aggregation
61 | CCCCCCn1c(CN2CCCC(C)C2)nc2c1c(=O)n(C)c(=O)n2C (stereo not given) | 104% | -10.6% (inactive)
62 | Cc1nnc(SCCCn2c(N3CCCCC3)nc3c2c(=O)[nH]c(=O)n3C)s1 | 109% | -17.5% (inactive)
63 | Cc1cc(NC(=O)Cc2c(F)cccc2Cl)no1 | 99.9% | -15.9% (inactive)
64 | Cc1cc(C(=O)COC(=O)c2n[nH]c3ccccc23)c(C)n1C | 86.6% | -0.6% (inactive)
65 | COc1ccc(NC(=O)CSc2ccccn2)cc1OC | 107% | 5.1% (inactive)
66 | O=C(NC1CCCCCC1)c1cc(S(=O)(=O)N2CCC3(CC2)OCCO3)ccc1F | 72.9% | -53.3% (inactive)
67 | O=C(CN(CC1CCCO1)S(=O)(=O)c1ccc(S(=O)(=O)NC2CC2)cc1)Nc1ccccc1 (stereo not given) | 83.4% | 17.8% (inactive)
68 | CCN(CC(=O)Nc1ccc2c(c1)CCC2)Cc1nc2ccccc2c(=O)[nH]1 | 102% | -17.4% (inactive)
69 | O=C(Nc1ccc(-c2nc3ncccc3o2)cc1)c1ccc(Br)o1 | 89.7% | -3.8% (inactive)
70 | COC(=O)Cc1cc(=O)n(-c2ccccc2)[nH]1 | 106% | -18.2% (inactive)
71 | CN(C)c1ccc(C2C3=C(CCCC3=O)OC3=C2C(=O)CCC3)cc1 | 112% | 8.9% (inactive)
72 | CCOC(=O)N1CCN(C(=O)CN(Cc2ccccc2)S(=O)(=O)c2ccc(OC)c(C)c2)CC1 | 106% | 1.8% (inactive)
73 | CC1Cc2ccccc2N1CC(=O)NC(=O)NCc1ccco1 (stereo not given) | 91.7% | 9.8% (inactive)
74 | CN(c1ccccc1C(=O)NCC1CCCO1)S(C)(=O)=O (stereo not given) | 94.8% | 4.6% (inactive)
75 | O=C(CSc1ccc(-c2ccccc2)nn1)N1CCOCC1 | 118% | -24% (inactive)
76 | O=C(CCC(=O)OCC(=O)c1ccccc1)NC1CCCCC1 | 95% | 1.6% (inactive)
77 | N#Cc1c(-c2ccc3c(c2)OCO3)csc1N | 94% | 7.8% (inactive)
78 | CCCN1CCN(C(=O)Cn2cccc2C(=O)c2ccccc2)CC1 | 109% | -4.9% (inactive)
79 | CCCCOC(=O)Nc1nccs1 | 116% | 4.5% (inactive)
80 | c1ccc2c(SCc3cn4cccnc4n3)ncnc2c1 | 109% | 0.5% (inactive)
